Screening results deposited in PubChem by University of Kansas High Throughput Screening Laboratory.
This is one part of a sample in which hits are shown more often than they occur.
Pf apPOL block – Pf-apPOL DNA polymerase inhibition; Recombinant Pf-apPOL, molecular beacon fluorescence, 1.5 h; inhibition, % at 10 µM; 210,000 compounds, 0.25% hits
mHTT CaM bind – mHTT-calmodulin interaction abrogation; P42858; AlphaScreen His-mHTT/GST-CaM binding, luminescence; inhibition, % at 15 µM; 190,000 compounds, 3.6% hits; AID 1671202;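 also: 0% = both proteins with DMSO and 100% = one protein alone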
Target sequence (P42858 whole entry, looked up, stated change not applied): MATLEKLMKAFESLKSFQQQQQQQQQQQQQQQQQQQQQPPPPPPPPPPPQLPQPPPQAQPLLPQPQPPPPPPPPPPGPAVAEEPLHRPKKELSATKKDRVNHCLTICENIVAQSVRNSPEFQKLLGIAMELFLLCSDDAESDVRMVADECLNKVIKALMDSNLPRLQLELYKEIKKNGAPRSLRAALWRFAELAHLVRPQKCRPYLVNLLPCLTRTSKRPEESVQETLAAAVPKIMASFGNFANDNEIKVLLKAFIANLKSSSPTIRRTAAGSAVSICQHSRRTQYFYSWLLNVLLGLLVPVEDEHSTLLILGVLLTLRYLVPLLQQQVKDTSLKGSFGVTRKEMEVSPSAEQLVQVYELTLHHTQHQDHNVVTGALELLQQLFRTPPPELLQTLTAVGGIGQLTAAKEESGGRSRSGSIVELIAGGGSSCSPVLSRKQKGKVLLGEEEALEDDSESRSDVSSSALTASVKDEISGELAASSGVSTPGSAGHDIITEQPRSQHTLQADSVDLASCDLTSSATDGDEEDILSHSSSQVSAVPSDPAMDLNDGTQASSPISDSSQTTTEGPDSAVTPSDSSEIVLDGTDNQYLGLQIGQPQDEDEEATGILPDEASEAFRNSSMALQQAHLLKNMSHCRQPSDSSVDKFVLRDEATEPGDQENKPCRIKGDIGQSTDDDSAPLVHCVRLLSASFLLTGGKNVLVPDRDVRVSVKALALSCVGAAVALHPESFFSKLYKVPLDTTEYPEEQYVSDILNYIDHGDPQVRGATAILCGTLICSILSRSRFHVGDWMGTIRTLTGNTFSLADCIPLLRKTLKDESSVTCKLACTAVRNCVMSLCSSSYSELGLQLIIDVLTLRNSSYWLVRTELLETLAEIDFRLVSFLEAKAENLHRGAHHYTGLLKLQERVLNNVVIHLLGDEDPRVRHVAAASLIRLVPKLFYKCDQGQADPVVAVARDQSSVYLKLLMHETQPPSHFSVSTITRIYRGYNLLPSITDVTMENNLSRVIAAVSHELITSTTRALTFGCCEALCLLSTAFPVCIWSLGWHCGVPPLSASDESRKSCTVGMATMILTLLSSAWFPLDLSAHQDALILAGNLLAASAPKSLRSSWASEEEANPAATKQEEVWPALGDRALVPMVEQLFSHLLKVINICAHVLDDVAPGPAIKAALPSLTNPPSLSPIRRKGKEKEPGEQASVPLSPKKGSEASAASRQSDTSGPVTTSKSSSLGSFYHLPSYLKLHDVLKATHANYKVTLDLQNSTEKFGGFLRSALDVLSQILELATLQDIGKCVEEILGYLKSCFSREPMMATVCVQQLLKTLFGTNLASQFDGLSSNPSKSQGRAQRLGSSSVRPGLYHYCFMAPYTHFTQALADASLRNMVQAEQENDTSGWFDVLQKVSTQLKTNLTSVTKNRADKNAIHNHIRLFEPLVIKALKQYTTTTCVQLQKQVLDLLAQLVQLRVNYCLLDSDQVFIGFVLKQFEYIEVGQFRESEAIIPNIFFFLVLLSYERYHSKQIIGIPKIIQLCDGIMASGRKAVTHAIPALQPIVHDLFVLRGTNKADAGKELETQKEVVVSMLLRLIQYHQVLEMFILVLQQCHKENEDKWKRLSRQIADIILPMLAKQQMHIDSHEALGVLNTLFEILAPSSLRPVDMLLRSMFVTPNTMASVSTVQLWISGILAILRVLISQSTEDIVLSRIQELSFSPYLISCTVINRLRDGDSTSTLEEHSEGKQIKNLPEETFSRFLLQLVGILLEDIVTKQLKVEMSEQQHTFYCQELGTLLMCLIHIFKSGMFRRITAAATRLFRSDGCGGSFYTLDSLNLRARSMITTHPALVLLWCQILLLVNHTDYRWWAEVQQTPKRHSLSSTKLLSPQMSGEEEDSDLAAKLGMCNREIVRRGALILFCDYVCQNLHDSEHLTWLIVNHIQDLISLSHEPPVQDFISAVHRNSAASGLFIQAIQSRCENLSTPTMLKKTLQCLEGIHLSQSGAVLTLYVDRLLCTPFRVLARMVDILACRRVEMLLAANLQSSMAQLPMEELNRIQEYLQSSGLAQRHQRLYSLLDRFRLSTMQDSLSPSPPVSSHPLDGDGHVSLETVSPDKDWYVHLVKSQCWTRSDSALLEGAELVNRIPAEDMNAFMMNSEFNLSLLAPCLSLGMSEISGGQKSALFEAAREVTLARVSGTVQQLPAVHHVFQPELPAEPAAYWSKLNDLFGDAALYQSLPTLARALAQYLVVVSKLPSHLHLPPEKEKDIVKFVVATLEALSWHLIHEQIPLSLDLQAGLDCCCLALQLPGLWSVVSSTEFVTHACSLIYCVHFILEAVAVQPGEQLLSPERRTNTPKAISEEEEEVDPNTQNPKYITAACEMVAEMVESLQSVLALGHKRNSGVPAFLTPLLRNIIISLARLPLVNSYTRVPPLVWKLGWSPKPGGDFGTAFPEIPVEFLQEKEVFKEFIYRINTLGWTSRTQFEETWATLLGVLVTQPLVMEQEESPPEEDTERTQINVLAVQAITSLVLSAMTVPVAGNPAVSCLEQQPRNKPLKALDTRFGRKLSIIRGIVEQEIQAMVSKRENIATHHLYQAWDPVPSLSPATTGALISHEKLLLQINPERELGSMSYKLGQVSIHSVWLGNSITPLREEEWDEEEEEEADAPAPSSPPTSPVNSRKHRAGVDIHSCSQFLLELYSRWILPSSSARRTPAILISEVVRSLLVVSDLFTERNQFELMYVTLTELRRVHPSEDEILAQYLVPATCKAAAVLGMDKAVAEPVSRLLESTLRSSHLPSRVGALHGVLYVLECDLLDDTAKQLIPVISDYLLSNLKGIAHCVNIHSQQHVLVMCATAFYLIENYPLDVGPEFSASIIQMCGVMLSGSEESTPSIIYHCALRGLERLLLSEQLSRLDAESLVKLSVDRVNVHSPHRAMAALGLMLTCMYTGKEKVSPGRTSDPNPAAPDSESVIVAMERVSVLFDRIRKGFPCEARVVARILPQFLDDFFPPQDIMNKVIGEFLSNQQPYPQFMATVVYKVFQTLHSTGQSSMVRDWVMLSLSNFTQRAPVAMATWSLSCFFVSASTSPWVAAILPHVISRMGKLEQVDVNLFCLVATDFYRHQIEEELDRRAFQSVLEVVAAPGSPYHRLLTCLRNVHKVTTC
* marks the source's active call; other numbers are inactive results; . = no result shown. Rule as the data show it: active = inhibition above about 50%; inactive = the rest.

SMILES	Pf apPOL block	mHTT CaM bind
O=C1NN(c2cccc(Br)c2)C(=O)/C1=C/c1ccc(O)cc1	1.3	26.0
O=C(CSc1nc2[nH]ncc2c(=O)n1-c1ccccc1)Nc1ccc(C(F)(F)F)cc1	-4.7	37.0
CCc1ccc(NC(=O)CSc2nc3c(c(=O)n2-c2ccc(Cl)cc2)SCC3)cc1	99.4*	19.0
N=Nc1[nH]c(N)c2ccccc12	-4.2	94.5*
COc1ccc(CNc2nc(-c3ccc(C)cc3)nnc2C)cc1	1.5	5.4
COc1ccc([C@H]2C=C3CNS(=O)(=O)[C@H]3C[C@H]2OC(=O)c2cccc(C)c2)cc1	-4.2	82.2*
COc1ccc(-n2nc(C(=O)N3CCCC3)c3ccccc3c2=O)c(OC)c1	3.3	-12.0
CC(C)CN1CCn2cc(C(=O)N3CCN(c4ccc(F)cc4)CC3)nc2C1	-5.4	91.4*
C=CCOc1ccccc1C=Nc1c(C)n(C)n(-c2ccccc2)c1=O	-2.7	7.0
Cc1nc2ncccn2c1-c1csc(NCc2ccccc2)n1	-1.7	7.0
COc1ccccc1NC(=O)CN(c1ccc(C)cc1C)S(C)(=O)=O	-3.1	0.2
Cn1nc(C(=O)NCc2ccc(Cl)cc2)c2c1CCN(C(=O)c1cccc(F)c1)C2	2.1	31.3
N#CC(c1ccccc1O)N1N=C(c2ccccc2)CC1c1ccccc1 (stereo unspecified)	-5.5	92.0*
CCOc1ccccc1CNC(=O)c1cnn2c3c(cnc12)CCCCCC3	0.9	-3.5
CN1CCCc2cc(C(CNC(=O)Cc3cccs3)N3CCOCC3)ccc21 (stereo unspecified)	-17.0	29.2
CC(=O)NC(c1ccccc1C)c1ccc2cccnc2c1O (stereo unspecified)	14.3	100.0*
CCOC(=O)C1CCC(CNC(=O)N2CC(CC)Oc3ccccc32)CC1 (stereo unspecified)	1.7	-7.0
CCN1C(=O)Cc2cc(C(=O)N3CCN(c4ccccc4Cl)CC3)ccc21	-6.4	27.3
CCOC(=O)c1ccc(NC(=O)CN2CCN(c3ccc(OC)cc3)C2=O)cc1	-1.3	-6.6
Cc1cc(/C=C2\NC(=O)NC2=O)c(C)n1-c1cccc(I)c1	1.0	91.0*
COc1cccc(C2CC(=O)C3=C(C2)Nc2ccccc2NC3c2ccc(C)s2)c1 (stereo unspecified)	-6.1	28.0
CCOc1ccc(NS(=O)(=O)c2ccc(NC(=O)C3CCCCC3)cc2)cc1	-0.5	-5.8
Cc1cc(C)nc(Nc2nc3ccccc3[nH]2)n1	-0.9	0.0
CCCC(C)C(=O)N1CCN(c2ccccc2)CC1 (stereo unspecified)	0.3	0.8
O=C(Nc1ccc2c(c1)CCC2)N1CCC(n2c(-c3ccco3)nc3cccnc32)C1 (stereo unspecified)	-0.2	47.9
SMILES	Pf apPOL block	mHTT CaM bind
CC(=O)Nc1ccc(-c2cn3nc(-c4ccccc4)sc3n2)cc1	0.4	58.4*
Cc1cccc(S(=O)(=O)N2CCc3c(c(-c4nc(Cc5ccccc5)no4)nn3C)C2)c1	-3.5	-7.3
CN(C)CCNC(=O)C1CCCN(C(=O)Cc2cccc3ccccc23)C1 (stereo unspecified)	-5.7	-5.9
CN1C(=O)C2CCCCN2c2ccc(C(=O)NCCc3cccs3)cc21 (stereo unspecified)	1.3	14.7
O=C(Nc1ccc(Cl)c(Cl)c1)c1ccc(F)c(S(=O)(=O)NCc2ccc(F)cc2)c1	-7.4	0.0
CCN(CC)CCCN1C(=O)C(=O)C(=C(O)c2ccccc2)C1c1ccncc1 (stereo unspecified)	-0.1	-3.1
N#C/C(=C\c1ccc(O)c(O)c1)c1nc(-c2ccc3c(c2)OCO3)cs1	6.4	97.5*
Cc1ccccc1C(=O)N1CCc2c(c(C(=O)NCc3ccc(Cl)cc3)nn2C)C1	-3.6	11.2
CCOC(=O)c1ccccc1NC(=O)CSc1nnc(-c2c[nH]c3ccccc23)n1C	-11.4	1.2
CCN1C(=O)NC(=O)/C(=C/c2cn(CCOc3ccccc3C)c3ccccc23)C1=O	-2.8	61.0*
COc1cccc(-c2nc(C3CCN(S(=O)(=O)c4ccc(F)c(C)c4)CC3)no2)c1	3.6	1.1
COc1cccc(CC(=O)N2CCc3c(c(C(=O)NCc4ccc(F)cc4)nn3C)C2)c1	-5.2	69.0*
Cc1ccc(-n2c(SCc3ccccc3)nc3[nH]ncc3c2=O)cc1	-17.0	20.0
O=C1C(=Cc2ccccc2F)Oc2cc(O)ccc21	0.6	-6.3
COc1ccccc1N(C)c1cc2c(c3c1ccn3C)C1CCC2C1 (stereo unspecified)	1.8	83.1*
O=C(Oc1ccc2c(c1)OC(=Cc1ccco1)C2=O)c1cccs1	35.6	58.2*
Cc1cccc(NC(=O)N2CCC(n3cnc4c(C)cccc4c3=O)CC2)c1	-0.9	2.1
CC1=N/C(=C\c2ccc([N+](=O)[O-])cc2)C(=O)N1c1cc(Cl)ccc1Cl	-1.3	52.0*
Cc1ccc(N2COc3ccc(Br)cc3C2)cc1	1.4	73.0*
CCN(CC)CC(O)COCC12CC3CC(CC(C3)C1)C2 (stereo unspecified)	-0.6	-1.9
